PubChem BioAssay (Tox21)
Inconclusive results are not listed. The source made the active and inactive calls. Unless noted, the call rests on the fitted dose curve; in most records, active means well fitted curve in the direction sought with a large enough effect in the repeat runs; inconclusive means weak or mixed curves; inactive means no such curve, though single readings can be large; an effect the other way counts as inactive or inconclusive.

Legend:
[1] = biological target: Luciferin 4-monooxygenase (Photinus pyralis) (UniProt P08659); test: qHTS assay to identify small molecule inhibitors of firefly luciferase (AID 1224835); further: nearly all actives have a fitted effect of over 25% in size
How it was run: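 Quantitative HTS format; KM concentrations of both substrates. Purified P. pyralis FLuc activity quantified from luminescence images.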

[2] = qHTS assay to identify small molecule agonists of the constitutive androstane receptor (CAR) signaling pathway - cell viability counter screen (AID 1224836); further: nearly all actives have a fitted effect of over 45% in size
How it was run: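 HepG2 cells stably carrying hCAR and a CYP2B6-2.2kb reporter; 15-concentration compounds plus PK11195 (final 0.75 uM), 23 hr at 37 C/5% CO2. Viability read by CellTiter-Fluor fluorescence.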

[3] = biological target: Nuclear receptor subfamily 1 group I member 3 (Homo sapiens) (UniProt Q14994); test: qHTS assay to identify small molecule antagonists of the constitutive androstane receptor (CAR) signaling pathway (AID 1224838); further: nearly all actives have a fitted effect of over 40% in size
How it was run: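 HepG2 cells stably carrying hCAR and a CYP2B6-2.2kb luciferase reporter, seeded 4 hrs before compound (15 concentrations). Stimulated with 50 nM CITCO for 24 hr at 37 C. ONE-Glo luminescence read after 30 min at room temperature.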

[4] = qHTS assay to identify small molecule antagonists of the estrogen related receptor signaling pathway with the pleiotropic PPARgamma coactivator (PGC) from Tox21 10K library - cell viability counter screen (AID 1224840; active means well fitted cell-killing curve with a large enough effect in the repeat runs, not every such curve was filed as active; further: nearly all actives have a fitted effect of over 40% in size)
How it was run: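 PGC/ERR cells (2,000/well) plated 6 h, then compound-treated for 17.5 h at 37 C. Viability measured by CellTiter-Fluor fluorescence after 30 min at 37 C, multiplexed with the pathway assay.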

[5] = qHTS assay to identify small molecule antagonists of the estrogen related receptor signaling pathway with the pleiotropic PPARgamma coactivator (PGC) from Tox21 10K library (AID 1224841; call rule not given here; further: actives are mostly falling curves and most rising ones were filed inactive; nearly all actives have a fitted effect of over 50% in size)
How it was run: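 PGC/ERR cell line, 2,000 cells/well, pre-incubated 6 hours at 37 C, then exposed to compounds for 18 hours at 37 C; luciferase read with One-Glo luminescence after 30 min at room temperature.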

[6] = qHTS assay to identify small molecule agonists of the estrogen related receptor signaling pathway with the pleiotropic PPARgamma coactivator (PGC) from Tox21 10K library (AID 1224842); further: nearly all actives have a fitted effect of over 15% in size
How it was run: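 PGC/ERR reporter cells (NTP line) were seeded 2,000 per well, rested 6 h at 37 C/5% CO2, then pin-dosed with compounds in DMSO for 18 h at 37 C; luciferase read by One-Glo luminescence after 30 min at room temperature.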

[7] = biological target: Thyrotropin receptor (Homo sapiens) (UniProt P16473); test: qHTS assay to identify small molecule agonists of the thyroid stimulating hormone receptor (TSHR) signaling pathway (AID 1224843; calls by dose curve; further: nearly all actives have a fitted effect of over 45% in size)
How it was run: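 TSHR-expressing HEK293 cells (800 per well) were exposed to compounds for 30 min at room temperature. cAMP was then detected by HTRF competition with cAMP-d2 and anti-cAMP cryptate, read after 1 h at room temperature. Fifteen concentrations, triplicate.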

[8] = qHTS assay to identify small molecule agonists of the hypoxia (HIF-1) signaling pathway - cell viability counter screen (AID 1224844; calls by dose curve; further: nearly all actives have a fitted effect of over 50% in size)
How it was run: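 HRE-bla ME-180 cells, 2,000/well in 0.5% dialyzed FBS medium, treated 17 h at 37C with compounds. Viability read in the same wells as the bla reporter, by CellTiter-Glo luminescence after 30 min at room temperature.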

[9] = qHTS assay to identify small molecule agonists of H2AX (AID 1224845; active means well fitted activation curve with a large enough effect in the signal ratio in the repeat runs, not every such curve was filed as active; the % refers to the signal ratio)
How it was run: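 Wild-type CHO-K1 cells plated overnight, then exposed 3 hr at 37C to compounds at 15 concentrations (0.76% DMSO). Lysed, then HTRF anti-pH2AX(S139)-cryptate/anti-H2AX-d2 detection after 24 hr at room temperature; emissions 665 and 620 nm.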

[10] = qHTS assay to identify small molecule agonists of the hypoxia (HIF-1) signaling pathway (AID 1224846; active means well fitted activation curve with a large enough effect in the signal ratio in the repeat runs, not every such curve was filed as active; the % refers to the signal ratio)
How it was run: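 HRE-bla ME-180 beta-lactamase reporter cells in medium with 0.5% dialyzed FBS, pre-incubated 5 h then exposed to compounds 17 h at 37C, 5% CO2; reporter induction read with CCF4-AM FRET substrate.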

[11] = qHTS assay to identify small molecule agonists of H2AX - cell viability counter screen (AID 1224847; calls by dose curve; further: top concentration of the series differs between compounds; nearly all actives have a fitted effect of over 30% in size)
How it was run: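 CHO-K1 cells plated overnight at 37C, then exposed 3 h at 37C to compounds at 15 concentrations (0.76% DMSO final). Viability by CellTiter-Glo luminescence after 30 min at room temperature.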

[12] = qHTS assay to identify small molecule antagonists of the estrogen related receptor (ERR) signaling pathway from Tox21 library (AID 1224848); further: nearly all actives have a fitted effect of over 50% in size
How it was run: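 Cells: ERR line, 2,000/well; 6 h preincubation 37 C/5% CO2. Cpd in DMSO via pin tool; 18 h, 37 C. ONE-Glo, 30 min RT, luminescence.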

[13] = qHTS assay to identify small molecule agonists of the estrogen related receptor (ERR) signaling pathway from Tox21 library (AID 1224849; calls by dose curve; further: nearly all actives have a fitted effect of over 15% in size); conditions: ERR reporter cell line, ONE-Glo luciferase, 18 h; at 92.4 µM (top of the series) unless noted
How it was run: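 ERR reporter cells (NTP line) pre-incubated 6 hours at 37 C, then exposed to compounds for 18 hours at 37 C. ONE-Glo luciferase luminescence was read after 30 minutes at room temperature.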

[14] = qHTS RealTime-Glo MT Cell Viability Assay in HepG2 cells - 24 hour (AID 1224867); further: nearly all actives have a fitted effect of over 50% in size
How it was run: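 Cells + NanoLuc/prosubstrate dispensed (600 cells/well) → 5 h at 37 C/5% CO2 → compounds in DMSO transferred → 40 h incubation at 37 C, luminescence read at 0, 8, 16, 24, 32, 40 h.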

[15] = qHTS RealTime-Glo MT Cell Viability Assay in HEK293 cells - 32 hour (AID 1224868)
How it was run: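 Tox21 10K qHTS, HEK293, 600 cells/well, RealTime-Glo reagent co-dispensed with cells; 5 h preincubation, compound by pintool, 37 C, luminescence at 0–40 h.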

[16] = A CellTox Green Cytotoxicity Assay to monitor cytotoxicity in HEK293 cells - 0 hour (AID 1224869); further: nearly all actives have a fitted effect of over 50% in size
How it was run: (§1)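 HEK293 cells, 600/well, were preincubated 5 hours and then exposed to compounds at 37 C for up to 40 hours. A cell-impermeant cyanine dye staining dead-cell DNA was read by fluorescence at 0, 8, 16, 24, 32 and 40 h time points.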

[17] = qHTS RealTime-Glo MT Cell Viability Assay in HepG2 cells - 40 hour (AID 1224870); further: nearly all actives have a fitted effect of over 50% in size
How it was run: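 HepG2 cells mixed with RealTime-Glo MT reagents (NanoLuc plus cell-permeant prosubstrate) were seeded at 600 cells/well, incubated 5 h at 37 C/5% CO2, then pinned with compounds in DMSO; nonlytic luminescence tracked viability during 40 h treatment.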

[18] = A CellTox Green Cytotoxicity Assay to monitor cytotoxicity in HEK293 cells - 40 hour (AID 1224871); further: nearly all actives have a fitted effect of over 45% in size
How it was run: as §1

[19] = qHTS assay to identify small molecule antagonists of the constitutive androstane receptor (CAR) signaling pathway - cell viability counter screen (AID 1224837); further: nearly all actives have a fitted effect of over 45% in size
How it was run: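 HepG2 cells stably carrying hCAR and CYP2B6-2.2kb reporter, stimulated with 50 nM CITCO and compounds at 15 concentrations for 23 h at 37 C. Viability measured by CellTiter-Fluor fluorescence.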

[20] = biological target: Nuclear receptor subfamily 1 group I member 3 (Homo sapiens) (UniProt Q14994); test: qHTS assay to identify small molecule agonists of the constitutive androstane receptor (CAR) signaling pathway (AID 1224839); further: nearly all actives have a fitted effect of over 15% in size
How it was run: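 HepG2 cells stably co-transfected with hCAR and a CYP2B6-2.2kb luciferase reporter; compounds at 15 concentrations with 0.75 uM PK11195 present. After 24 hr at 37 C, luciferase read by ONE-Glo luminescence.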
On the % scale 0 is the no-effect control and ±100 the full control effect.

Chain of Thyrotropin receptor (Homo sapiens) (P16473 whole entry, looked up): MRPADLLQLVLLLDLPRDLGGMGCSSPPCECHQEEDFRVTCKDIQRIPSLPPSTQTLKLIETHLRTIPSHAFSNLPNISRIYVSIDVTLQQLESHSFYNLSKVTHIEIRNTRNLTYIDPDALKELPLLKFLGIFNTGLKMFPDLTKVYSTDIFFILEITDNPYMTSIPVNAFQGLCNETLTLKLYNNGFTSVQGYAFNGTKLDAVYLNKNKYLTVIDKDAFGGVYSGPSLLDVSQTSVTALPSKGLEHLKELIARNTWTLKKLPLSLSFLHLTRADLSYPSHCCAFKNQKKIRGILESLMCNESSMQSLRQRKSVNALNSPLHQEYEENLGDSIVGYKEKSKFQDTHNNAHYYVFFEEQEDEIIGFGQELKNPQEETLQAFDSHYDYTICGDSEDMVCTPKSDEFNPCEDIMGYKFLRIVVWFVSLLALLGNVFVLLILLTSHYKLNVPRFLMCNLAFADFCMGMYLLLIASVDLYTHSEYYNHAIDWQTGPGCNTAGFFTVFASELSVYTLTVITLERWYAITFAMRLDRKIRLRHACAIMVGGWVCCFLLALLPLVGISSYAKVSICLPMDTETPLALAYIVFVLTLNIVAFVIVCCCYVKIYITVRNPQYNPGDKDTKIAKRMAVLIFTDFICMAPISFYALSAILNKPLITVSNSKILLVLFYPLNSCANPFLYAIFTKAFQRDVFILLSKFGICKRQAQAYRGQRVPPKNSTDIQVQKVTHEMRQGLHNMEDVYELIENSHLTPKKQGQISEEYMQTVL
Chain of Luciferin 4-monooxygenase (Photinus pyralis) (P08659 whole entry, looked up): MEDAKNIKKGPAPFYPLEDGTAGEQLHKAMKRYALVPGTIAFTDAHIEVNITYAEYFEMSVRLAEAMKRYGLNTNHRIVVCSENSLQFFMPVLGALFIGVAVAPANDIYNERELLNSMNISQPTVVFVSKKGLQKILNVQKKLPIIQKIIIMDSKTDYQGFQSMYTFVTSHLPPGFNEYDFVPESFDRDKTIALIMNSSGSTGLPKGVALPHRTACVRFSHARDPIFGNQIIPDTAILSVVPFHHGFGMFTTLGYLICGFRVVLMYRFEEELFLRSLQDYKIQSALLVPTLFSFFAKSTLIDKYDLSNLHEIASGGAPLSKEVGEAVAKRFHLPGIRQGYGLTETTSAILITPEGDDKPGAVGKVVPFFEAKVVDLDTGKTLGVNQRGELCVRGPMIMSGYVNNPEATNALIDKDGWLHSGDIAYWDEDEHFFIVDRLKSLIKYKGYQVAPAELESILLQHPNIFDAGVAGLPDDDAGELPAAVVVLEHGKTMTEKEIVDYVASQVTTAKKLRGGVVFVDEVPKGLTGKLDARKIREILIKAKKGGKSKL
Chain of Nuclear receptor subfamily 1 group I member 3 (Homo sapiens) (Q14994 whole entry, looked up): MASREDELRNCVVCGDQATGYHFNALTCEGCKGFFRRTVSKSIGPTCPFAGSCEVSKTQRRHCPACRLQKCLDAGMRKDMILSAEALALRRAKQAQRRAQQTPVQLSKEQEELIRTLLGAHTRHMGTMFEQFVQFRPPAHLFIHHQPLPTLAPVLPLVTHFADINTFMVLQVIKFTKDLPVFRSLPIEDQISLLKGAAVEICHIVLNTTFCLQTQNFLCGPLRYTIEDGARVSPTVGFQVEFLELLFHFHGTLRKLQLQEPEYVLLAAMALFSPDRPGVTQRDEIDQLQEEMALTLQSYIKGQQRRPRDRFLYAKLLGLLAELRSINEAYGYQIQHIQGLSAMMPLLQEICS

O=C(Cl)c1cccc([N+](=O)[O-])c1
inactive: Potency [1] | Potency [2] | Potency [3] | Potency [4] | Potency [5] | Potency [6] | Potency [7] | Potency [8] | Potency [9] | outcome [10] | Potency [11] | Potency [12] | activity change, positive = activation [13] 0.643% | Potency [14] | Potency [15] | Potency [16] | Potency [17] | Potency [18]

CN(CCCN1c2ccccc2CCc2ccccc21)CC(=O)c1ccc(Cl)cc1
inactive: Potency [1] | Potency [2] | Potency [19] | Potency [4] | Potency [7] | Potency [9] | outcome [10] | Potency [11] | Potency [14] | Potency [15] | Potency [16] | Potency [18]

C=CCCC=C
inactive: Potency [1] | Potency [2] | Potency [4] | Potency [5] | Potency [7] | outcome [10] | Potency [11] | Potency [12] | activity change, positive = activation [13] 2.68% | Potency [14] | Potency [15] | Potency [16] | Potency [18]

CCC(=O)Nc1ccc(O)cc1
inactive: Potency [1] | Potency [2] | Potency [19] | Potency [4] | Potency [7] | Potency [8] | Potency [9] | outcome [10] | Potency [14] | Potency [15] | Potency [16] | Potency [18]

CCN(O)CC
inactive: Potency [1] | Potency [2] | Potency [20] | Potency [4] | Potency [8] | Potency [9] | outcome [10] | Potency [11] | Potency [14] | Potency [16] | Potency [18]

COc1nc(C)nc(NC(=O)NS(=O)(=O)c2ccccc2OCCCl)n1
inactive: Potency [1] | Potency [2] | Potency [3] | Potency [20] | Potency [4] | Potency [5] | Potency [6] | Potency [8] | Potency [9] | outcome [10] | Potency [11] | Potency [12] | activity change, positive = activation [13] -0.581% | Potency [14] | Potency [15] | Potency [16] | Potency [17] | Potency [18]

O=C1Nc2ccc([N+](=O)[O-])cc2C1=O
inactive: Potency [1] | Potency [2] | Potency [3] | Potency [20] | Potency [4] | Potency [7] | Potency [8] | Potency [9] | outcome [10] | Potency [11] | Potency [14] | Potency [16] | Potency [17] | Potency [18]

OCCN(CCO)c1ccccc1
inactive: Potency [1] | Potency [2] | Potency [19] | Potency [4] | Potency [8] | Potency [9] | outcome [10] | Potency [11] | Potency [14] | Potency [15] | Potency [16] | Potency [17] | Potency [18]

CCCCNc1cc(C(=O)O)cc(S(N)(=O)=O)c1Oc1ccccc1
inactive: Potency [1] | Potency [2] | Potency [4] | Potency [7] | Potency [8] | Potency [9] | outcome [10] | Potency [11] | Potency [14] | Potency [16] | Potency [17] | Potency [18]
